A selection: hits, their analogues and other compounds. The true share with any hit is near 5.4%.
aDG glyco up – increases alpha dystroglycan glycosylation; 0.22% of 360,000 active; activation, % at 10 µM; Pro5-aDG cells, alpha-DG glycosylation AlphaScreen (IIH6); 0% Pro5, 100% B10-LARGE cell signal;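 active means activation of at least 8% versus controls, or a plate z-score of at least 8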;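 further: Pro5 are CHO cells carrying HIG-tagged alpha-DG that lacks glycosylation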
ALR inh – blocks human ALR sulfhydryl oxidase activity | P55789 | purified ALR, DTT oxidation, H2O2 HRP-luminol luminescence | inhibition, % (no concentration beside the values) | 3.8% of 290,000 active | AID 485317;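 active means mean replicate inhibition above about 79%, with every replicate also reaching it, limit read from the data; inconclusive means only one of the two criteria met; inactive means mean below limit and not every replicate reaching it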
Target sequence (P55789 whole entry, looked up): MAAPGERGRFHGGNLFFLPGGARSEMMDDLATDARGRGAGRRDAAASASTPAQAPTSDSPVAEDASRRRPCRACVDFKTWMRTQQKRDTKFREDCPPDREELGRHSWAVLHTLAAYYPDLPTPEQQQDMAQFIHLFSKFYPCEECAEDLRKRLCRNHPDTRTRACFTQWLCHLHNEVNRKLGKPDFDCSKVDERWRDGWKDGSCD
APOBEC3G inh – inhibitors of human APOBEC3G DNA deaminase. Q9HC16. AID 493012. 0.28% of 330,000 active. recombinant A3G, ssDNA deamination FAM/TAMRA fluorescence. inhibition, % at 20 µM;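 active means inhibition of at least 40% at 20 µM, with no more than 30% in the related APOBEC3A deaminase screen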;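 further: plate controls were DMSO wells with A3G for no effect and wells lacking A3G enzyme for full effect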
Target sequence (Q9HC16 whole entry, looked up): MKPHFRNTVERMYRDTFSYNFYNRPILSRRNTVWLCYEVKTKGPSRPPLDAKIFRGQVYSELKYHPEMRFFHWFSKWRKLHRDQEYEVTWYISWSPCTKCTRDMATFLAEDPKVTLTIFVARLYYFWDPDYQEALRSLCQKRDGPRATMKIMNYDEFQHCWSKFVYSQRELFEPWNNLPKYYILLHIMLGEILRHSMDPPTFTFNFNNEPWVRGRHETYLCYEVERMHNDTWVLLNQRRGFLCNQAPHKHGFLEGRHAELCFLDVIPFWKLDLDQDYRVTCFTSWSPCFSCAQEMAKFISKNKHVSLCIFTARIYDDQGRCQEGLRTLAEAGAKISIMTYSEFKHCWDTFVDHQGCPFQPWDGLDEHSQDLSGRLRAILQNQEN
APOBEC3A inh – human APOBEC3A DNA deaminase inhibition | P31941 | recombinant A3A, FAM/TAMRA ssDNA deamination fluorescence | inhibition, % at 20 µM | 0.41% of 330,000 active;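 active means at least 40% inhibition at 20 µM here, with at most 30% in a related deaminase screen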;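 further: plate controls were A3A with DMSO for no effect and wells lacking A3A enzyme for full effect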
PHOSPHO1 inh – PHOSPHO1 (human) inhibition. inhibition, % at 13.3 µM. AID 1565. 1.1% of 290,000 active. recombinant PHOSPHO1, absorbance phosphatase assay; in the data active means inhibition above about 60%
rCAG binder – r(CAG) repeat RNA binding. TO-PRO-1 dye displacement fluorescence. inhibition, % at 3 µM. 1.3% of 370,000 active. AID 651821;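 active means inhibition above the plate cutoff, the mean of all test compounds on that plate plus 3 SD, cut at about 35% in these data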;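 further: 0% = DMSO alone and 100% = 100 µM mitoxantrone as full dye displacement; higher means more dye released from RNA so lower well fluorescence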
rCAG binder conf – r(CAG) RNA repeat binding, confirmation. AID 652065. TO-PRO-1 dye displacement fluorescence. shares compounds with rCAG binder. inhibition, % at 3 µM. 70% of 4,300 active;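 active means inhibition above a per-plate cutoff, the mean inhibition of sample wells plus 3 SD, cut at about 35% in these data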;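 further: loss of TO-PRO-1 fluorescence as compound displaces dye from 1x1 AA loop RNA; 0% = DMSO only wells and 100% = 100 µM mitoxantrone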
DNA CAG counter – counter-screen for rCAG RNA binders: DNA CAG dye complex inhibitors | shares compounds with rCAG binder | d(CAG) DNA oligo TO-PRO-1 dye displacement, fluorescence | inhibition, % at 3 µM | 94% of 4,300 active | AID 652068;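 active means inhibition above its plate's cutoff, the mean test-well inhibition plus 3 SD, cut at about 4.8% in these data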;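 further: 0% = DNA dye mix with DMSO and 100% = 100 µM mitoxantrone; hits displace the dye from DNA and so lower well fluorescence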
dCAG dye DR – disrupts DNA CAG TO-PRO-1 complex in dose response. shares compounds with rCAG binder. DNA CAG/GTC duplex TO-PRO-1 dye displacement fluorescence. IC50, µM. 20% of 250 active. AID 686960; in the data active means IC50 below about 10 µM
* hit, by the source's call; i = inactive; ? = inconclusive; / = not tested or not shown.

SMILES	aDG glyco up	ALR inh	APOBEC3G inh	APOBEC3A inh	PHOSPHO1 inh	rCAG binder	rCAG binder conf	DNA CAG counter	others
O=C(O)c1cc(S(=O)(=O)N2CCN(S(=O)(=O)c3ccc4ccccc4c3)CC2)ccc1Br	0	16	-1	21	/	53*	43*	15*
Nn1c(SCc2ccccn2)nncc1=O	0	65	-1	-2	25	0	/	/
N#CCCn1cc(/C=N/O)c(-c2ccc(Cl)cc2)n1	0	0	-12	-4	52	-2	/	/
Cc1cccc(S(=O)(=O)N[C@@H]2CC[C@@H](CCNS(=O)(=O)c3ccccc3F)O[C@@H]2CO)c1	0	/	/	/	/	3	/	/
O=C(Nc1ccc(N2CCOCC2)cc1)NC1CCCCC1	0	11	-8	-8	26	-3	/	/
Cc1ccc(NC(=O)CSc2nc3ccc(Nc4nc(N5CCOCC5)nc(N5CCOCC5)n4)cc3s2)cc1	-1	-5	0	1	3	2	/	/
C=CCSC1=N/C(=C\c2cc(OCC)c(OC(C)=O)c([N+](=O)[O-])c2)C(=O)S1	0	98*	1	8	7	41*	61*	20*
CCCS(=O)(=O)c1c(S(=O)(=O)CCC)c2c(N)cccn2c1C(=O)c1ccccc1	0	-11	-4	-11	15	43*	25	10*
Cc1cccc(OCC(=O)Nc2ccc(S(=O)(=O)Nc3onc(C)c3C)cc2)c1C	0	53	0	1	32	41*	26	6.5*
Cc1ccc(NC(=S)NNC(=O)CSc2nc3ccccc3c(=O)n2-c2ccc(C)cc2)cc1	0	2	-6	-6	-28	45*	45*	20*
C=CCN(Cc1ccccc1)C(C#CC(=C)C)Cc1ccccc1 (configuration not stated)	/	/	/	/	/	1	/	/
Oc1ccc2ccccc2c1C=Nn1c(-c2n[nH]c3c2CCC3)n[nH]c1=S	/	/	/	/	/	72*	60*	22*
O=C1c2cc(CO)cc(O)c2C(=O)c2c(O[C@@H]3OC(CO)[C@@H](O)[C@@H](O)[C@@H]3O)cccc21 (some centres not stated)	1	-15	-4	2	/	0	/	/
COc1ccc(/C=C2/S/C(=N/S(=O)(=O)Cc3ccccc3)NC2=O)cc1OC	0	28	-5	-4	8	53*	44*	12*
Cc1ccccc1OCC(=O)Nc1ccccc1NC(=O)c1ccco1	0	5	-2	2	15	1	/	/
O=C(O)c1ccccc1NS(=O)(=O)c1ccc(NN=Cc2ccc(F)cc2)c([N+](=O)[O-])c1	0	2	-3	-1	/	/	/	/
FC(F)(F)c1ccc2c(c1)C1C=CCC1C(c1ccncc1)N2 (configuration not stated)	0	/	/	/	28	44*	3	2
C=Cc1c(C)c2cc3[nH]c(cc4nc(cc5nc(cc1[nH]2)C(C)=C5CCC(=O)O)C(CCC(=O)O)=C4C)c(C)c3C=C	73*	-6	65	65	/	90*	87*	57*
O=C(c1ccc2ccccc2n1)N1CCN(c2ccccc2)CC1	0	40	-6	-6	7	-7	/	/
CC(C)[C@@H](C)/C=C/[C@@H](C)[C@H]1CC[C@@H]2[C@]1(C)CCC1[C@]23C=C[C@]2(C[C@@H](O)CC[C@]12C)N(c1ccc(Br)cn1)O3 (some centres not stated)	/	/	/	/	/	4	/	/
Cc1ccc(C)c(N2CCN(C(=O)Cc3c(C(=O)O)[nH]c4ccc(Cl)cc34)CC2)c1	0	11	-5	-3	16	57*	64*	25*
CCCc1cc(=O)[nH]c(SCC(=O)Nc2nc(-c3ccccc3)cs2)n1	0	99*	2	0	12	45*	56*	19*
CCc1ccc(-n2cccc2/C=C2/C(=N)N3C(=NC2=O)SN=C3S(C)(=O)=O)cc1	0	58	8	7	32	94*	91*	72*
COC(=O)c1c(NC(=O)c2ccccc2N(C)S(=O)(=O)c2ccccc2)sc2c1CCCC2	0	/	/	/	5	7	/	/
COc1cccc(/C=C2/SC(=O)N(C)C2=O)c1OCc1ccc(C(=O)O)cc1	0	1	-5	1	31	12	/	/
SMILES	aDG glyco up	ALR inh	APOBEC3G inh	APOBEC3A inh	PHOSPHO1 inh	rCAG binder	rCAG binder conf	DNA CAG counter	others
Cc1ccc2c(c1)NC(=O)C(CC(=O)NCCCN1CCCCC1)O2 (configuration not stated)	0	/	4	1	9	3	/	/
CC1(C)Oc2cc3oc(=O)ccc3c3c2C2C1CCC(C)(O3)C2O (configuration not stated)	4	/	/	/	/	-1	/	/
O=C(O)c1cccc(S(=O)(=O)N2CCCC(c3nc4c(nnn4Cc4ccccc4Cl)c(=O)[nH]3)C2)c1 (configuration not stated)	0	2	-5	1	19	43*	30	9.3*
CCCCCCCCN1C(=O)[C@@H](CC(=O)NCc2cccc3ccccc23)C[C@@]2(C(=O)OC)C1=C[C@H](C1CCCC1)O[C@@H]2C	/	/	/	/	/	4	/	/
COc1ccc(-n2c(SCC(=O)Nc3ccccc3-c3ccccc3)nnc2-c2ccccc2)cc1	/	/	/	/	/	8	/	/
O=c1cc(NS(=O)(=O)c2ccccc2)nc(SCc2ccc(Cl)cc2)[nH]1	0	1	/	/	-4	8	/	/
COc1cc(-c2c(C(=O)c3ccccc3)[nH]c(N)c2C(=O)NCCc2c[nH]c3ccccc23)ccc1F	/	/	/	/	/	11	/	/
COc1ccc(C(=O)NCCSCc2ccccc2Cl)cc1OC	0	-15	-5	-6	-1	80*	3	0
Cc1ccc(C2=NOC(=O)/C2=C\c2ccc(C)o2)cc1	0	72	2	0	29	37*	15	6.8*
Cc1ccc2[nH]c(=O)c(NC(N)=S)nc2c1	0	/	3	3	-40	2	/	/
CC1(C(=O)NS(=O)(=O)c2ccccc2)CCN1C(=O)c1ccccc1CCc1ccccc1 (configuration not stated)	0	/	/	/	/	40*	33	6.5*
COP(=O)(OC)C(Cc1ccccc1)NC(=O)CNC(=O)OCc1ccccc1 (configuration not stated)	/	/	/	/	/	1	/	/
COc1cc(/C=C2/C(=O)NN(c3cccc(F)c3)C2=O)ccc1OC(=O)c1ccco1	0	?	-4	2	-9	46*	82*	44*
CCn1c2ccccc2c2cc(NC(=O)COC(=O)c3ccc(NC(=O)CC#N)cc3)ccc21	0	-4	1	5	/	47*	35*	21*
